Compound activity deposited in PubChem BioAssay by Broad Institute.
Only a sample is shown.
aSyn 5UTR act = Activators via SNCA 5'UTR binding, MLPCN; 300,000 compounds, 7.1% hits; alpha-synuclein 5'UTR reporter, activators screen; activity score, % (tested at 7.5 µM), hits read low; in the data active = activity score below about -60%
* marks the source's active call; other numbers are inactive results.

SMILES	aSyn 5UTR act
CC(=O)c1sc(NC(=O)c2ccccc2F)nc1-c1ccccc1	-124.5*
Cc1ccc(-c2csc(N/N=C/c3ccco3)n2)cc1	-232.3*
O=C(Nc1ccc(Nc2ccccc2)cc1)c1ccccc1F	-174.2*
O=C(Nc1ccc(Cl)cc1)c1ccc(Br)cc1F	-123.5*
CCN(CC)c1ccc(/C=N/n2c(-c3ccccc3Br)n[nH]c2=S)cc1	77.5
O=C(Nc1ccccc1)Nc1scc2c1c(=O)oc1ccccc12	-122.7*
COc1cc2[nH]c(C(=O)N3CCc4ccccc43)cc2c(OC)c1OC	-93.3*
O=C(NC1=NCCS1)c1ccc(OCC2CCCO2)cc1 (stereo unspecified)	-77.0*
NC(=O)Cn1c(=O)n(Cc2ccco2)c(=O)c2c3c(sc21)CCCCC3	-79.8*
CCn1c2ccccc2c2cc(NC(=O)c3cc(OC)cc(OC)c3)ccc21	100.7
CSc1ccc2c(c1)N(CCC1CCCCN1C)c1ccccc1S2 (stereo unspecified)	109.5
COc1ccc(CC(=O)N2CCC(c3ccccc3)C2)cc1 (stereo unspecified)	-65.3*
O=C(Nc1ccc(Cl)c(C(F)(F)F)c1)C(=O)N1CCCCC1	-67.0*
CC1(C)CCCN(Cc2c(O)ccc3c(=O)c(-c4nc5ccccc5s4)c(N)oc23)C1	-125.1*
COc1ccc(-c2nnc(SCCc3ccccc3)n2N)cc1	-82.5*
CCN(CC)c1ccc(N=Cc2ccc([N+](=O)[O-])o2)cc1	-79.8*
Nc1cccc2nc3ccccc3cc12	100.6
O=C1CS/C(=N/N=C/c2ccccc2)N1Cc1ccco1	-81.3*
CC(C)c1ccc(/C=C2\SC(=S)N(CCC(=O)NCCCn3ccnc3)C2=O)cc1	98.4
CC(C)(C)c1ccc(-c2noc(CCC(=O)NCc3ccco3)n2)cc1	77.3
CCc1ccccc1NC(=O)Nc1ccc2c(c1)OCO2	-78.6*
Cc1ccc(NC(=O)c2cccc(Cl)c2)nc1	-75.5*
CCOc1ccc(CNc2ccc3c(c2)ncn3C(C)(C)C)cc1	-84.4*
CCCc1ccc(OCc2ccc(C(=O)N3CCSCC3)o2)cc1	-147.7*
Cc1ccc(-c2cn(-c3ccccc3)c(SCC(N)=O)n2)cc1C	-67.0*
SMILES	aSyn 5UTR act
CCC(=O)Nc1ccc(NC(=O)C23CC4CC(CC(C4)C2)C3)cn1	-93.5*
CCCS(=O)(=O)c1nc(S(=O)(=O)c2ccc(C)cc2)c(N2CCOCC2)s1	-61.8*
Nc1nccc(/C=C/c2ccc(Cl)cc2)n1	-112.4*
CCCc1ccc(C(=O)/C=C/N(C)C)cc1	-126.2*
CC(=O)c1cccc(NC(=O)c2cnn3ccccc23)c1	-106.3*
CCN(CCn1cccn1)C(=O)CCc1nnc(CCCc2ccccc2)o1	-122.4*
COCCn1c(=O)c2c(nc3n2CC(C)CN3CCc2ccccc2)n(C)c1=O (stereo unspecified)	67.2
Cc1ccc(C(=O)Nc2ccc(N3CCN(C)CC3)cc2)cc1	-88.2*
COc1ccc(Cc2nc3ccc(C(=O)N4CCCC4)cc3o2)cc1	-155.1*
O=C(N/N=C/c1cccnc1)c1ccc2c(c1)OCCO2	-82.4*
Cc1ccc(NC(=O)Nc2cccs2)cc1	-130.1*
CCCCN=C1NN=C(c2cc3ccccc3o2)CS1	-106.0*
COc1ccc(NC(=O)c2cnc(SC)nc2)cc1	-124.5*
O=C(NC1CCCCC1)c1cc(-c2ccc(Cl)cc2)on1	-114.7*
c1ccc2[nH]c(-c3ccnc4ccccc34)nc2c1	-95.9*
CC(/C=N/Nc1nnc2c(n1)[nH]c1ccccc12)=C\c1ccco1	-165.3*
CC1CCC/C(=N\NC(=O)Nc2ccccc2)C1 (stereo unspecified)	-141.6*
O=C(Nc1ccc(Cl)cc1)ON=C1CCCC1	-75.0*
FC(F)(F)c1ccc(C2NCCc3sccc32)cc1 (stereo unspecified)	-62.9*
COC(=O)C1CCN(C(=O)c2ccc3nc(-c4cccc(OC)c4)oc3c2)CC1	-135.7*
Clc1cccc(/C=N/Nc2nnc(Cl)c3ccccc23)c1	-196.6*
COc1cc2ccccc2cc1C(=O)Nc1ccc(Cl)cn1	-111.1*
COc1cccc(NC(=O)c2ocnc2C)c1	-81.0*
c1ccc(CCNc2nc(-c3cccnc3)cs2)cc1	-129.3*
Cc1ccc(NC(=O)c2ccoc2C)cc1C	-231.2*
SMILES	aSyn 5UTR act
O=C(Nc1ccccc1C(F)(F)F)c1cc(-c2cccc(O)c2)on1	-141.5*
CCOc1ccc(NC(=O)c2ccc(F)cc2F)cc1	-103.3*
CC(=O)c1cccc(NC(=O)Nc2ccc3c(c2)CCC3)c1	-91.4*
C(=N\N1CCN(Cc2ccccc2)CC1)/c1ccccc1	-63.6*
C=CCn1c(SCC(=O)Nc2ccc(F)cc2F)nnc1-c1cnccn1	-107.3*
COc1ccccc1C1C=C(c2ccc(C)cc2)Nc2nnnn21 (stereo unspecified)	-127.7*
[O-][n+]1onc2c3ccnnc3ccc21	-118.9*
O=C(Nc1cccc(F)c1)c1ccc(CSc2ccccc2)o1	-121.3*
COCCn1c(C)cc(C2=NNC(=Nc3ccccc3F)SC2)c1C	91.4
CN(C)c1ccc(-c2nn3c(-c4ccccc4Cl)nnc3s2)cc1	82.3
c1ccc(-c2cnnc(N3CCCCC3)n2)cc1	-139.6*
COc1ccccc1Nc1nc2ccccc2n1C	-121.7*
S=C(Nc1ccc(Cl)cc1)NC1CCCCC1	-73.3*
CN(C(=O)COC(=O)/C=C/c1ccccc1[N+](=O)[O-])c1ccccc1	-68.7*
CC(=O)Nc1ccc(/C=C/c2noc(-c3ccccc3O)n2)cc1	-163.4*
COc1ccc(Br)cc1CN(C)C(C)C(=O)Nc1cc([N+](=O)[O-])ccc1OC (stereo unspecified)	51.4
O=c1c2c3c(sc2nc2n1CCCCC2)CCCC3	-123.9*
CC(O)CNc1nc2sc3c(c2c(=O)n1Cc1ccco1)CCCCC3 (stereo unspecified)	-102.6*
COc1ccc(C2C(C(=O)c3cccs3)=C(O)C(=O)N2c2nncs2)cc1 (stereo unspecified)	-108.0*
CCCCCCSc1ccc(-c2nc3ccccn3c2NCCCC)cc1	-112.8*
O=C(Nc1cnn(Cc2ccccc2)c1)c1nc2ncccn2n1	-66.2*
Cc1cc(C)n(-c2nc(SCCN(C)C)c3c4c(sc3n2)CCCC4)n1	-71.2*
Cc1ccc(COc2ccc(-c3nnco3)cc2)cc1	-118.1*
CCOC(=O)c1sc(NC(=O)C2CCC2)cc1C	-110.0*
Cc1oc(-c2ccc(-c3ccccc3)cc2)nc1CN1CCN(CC(=O)N(C)C)CC1	-143.1*
SMILES	aSyn 5UTR act
Fc1ccccc1NC(=S)N1CCC(c2ccccc2)C1 (stereo unspecified)	-111.1*
Cc1c(/C=N\NC(=O)C2COc3ccccc3O2)c2ccccc2n1C (stereo unspecified)	102.0
COc1cc(/C=C/C(=O)c2ccc3c(c2)OCCO3)cc(Br)c1OCC(=O)N(C)C	-818.7*
COc1cccc(-c2nc(N3CCN(C)CC3)c3ccccc3n2)c1O	-165.0*
O=c1c(Cl)c(N/N=C/c2ccc(Cl)cc2)cnn1-c1ccccc1	-85.0*
COc1cccc2sc(N(CCCN(C)C)C(=O)c3ccc(S(=O)(=O)N4CCc5ccccc5C4)cc3)nc12	94.2
CCOC(=O)/C(=N/Nc1ccc(C)cc1)S(=O)(=O)c1ccc(Cl)cc1	-141.9*
CCOc1cc(/C=C/c2nc3ccccc3c(=O)[nH]2)ccc1O	-132.7*
Cc1ccc(-c2cc(C(=O)N3CCCC3)no2)cc1	53.4
Nc1c(Br)cc2oc(-c3ccccc3)nc2c1Br	-178.8*
Cn1cnc2cc(NCc3ccc(Cl)cc3)ccc21	-101.1*
Cc1ccc(OCCCCn2cnc3ccccc32)c(C)c1	-88.1*
